# Results from PubChem BioAssay AID1645882 (National Center for Advancing Translational Sciences (NCATS), 2021).
# “And” between values parts separate entries of the source, which are not always exact repeats. Equal entries are not always repeated. About 120 (0.75%) of roughly 16,000 compounds were called active. Inconclusive results (about 4%) are left out. The call rests on the fitted dose curve; in most records, active means well fitted inhibition curve with a large enough effect; inconclusive means small, poorly fitted or top-dose-only effect; inactive means no such curve, though single readings can be large or run the other way. The sample as a whole holds a higher share of actives than the screen did. Where a structure was tested more than once in an assay, its records may differ in their call.
# Target: Rap guanine nucleotide exchange factor 3 (Homo sapiens) (UniProt O95398)
# Sequence (O95398 whole entry, looked up): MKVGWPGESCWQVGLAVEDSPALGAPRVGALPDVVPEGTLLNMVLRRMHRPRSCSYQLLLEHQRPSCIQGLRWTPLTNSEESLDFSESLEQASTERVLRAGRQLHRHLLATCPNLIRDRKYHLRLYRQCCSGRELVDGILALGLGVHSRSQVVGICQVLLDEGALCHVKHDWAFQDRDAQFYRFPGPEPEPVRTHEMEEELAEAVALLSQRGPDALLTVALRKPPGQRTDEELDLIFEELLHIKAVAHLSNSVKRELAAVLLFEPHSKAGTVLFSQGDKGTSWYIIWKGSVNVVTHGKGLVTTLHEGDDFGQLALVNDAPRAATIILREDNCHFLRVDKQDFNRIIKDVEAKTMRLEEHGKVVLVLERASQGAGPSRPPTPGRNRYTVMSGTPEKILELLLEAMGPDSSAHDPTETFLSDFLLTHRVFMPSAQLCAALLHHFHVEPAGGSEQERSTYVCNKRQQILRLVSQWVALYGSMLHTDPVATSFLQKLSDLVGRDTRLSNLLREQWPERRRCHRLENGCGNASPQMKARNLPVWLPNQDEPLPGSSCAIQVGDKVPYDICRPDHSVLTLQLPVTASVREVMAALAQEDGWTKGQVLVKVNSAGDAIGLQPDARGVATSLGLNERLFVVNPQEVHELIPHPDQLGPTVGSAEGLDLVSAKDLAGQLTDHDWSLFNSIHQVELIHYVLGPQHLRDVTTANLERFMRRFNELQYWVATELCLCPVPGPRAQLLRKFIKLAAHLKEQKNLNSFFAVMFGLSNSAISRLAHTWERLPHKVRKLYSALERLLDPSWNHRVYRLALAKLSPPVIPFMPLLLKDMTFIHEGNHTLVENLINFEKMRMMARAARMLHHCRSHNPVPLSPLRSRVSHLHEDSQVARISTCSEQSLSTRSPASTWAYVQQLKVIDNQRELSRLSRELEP
# Assay: Validation qHTS for antagonist of cAMP-regulated guanine nucleotide exchange factor 3 (EPAC1); further: nearly all actives have a fitted effect of over 75% in size
# Settings: EPAC1 Rap1B-BODIPY-GDP exchange, fluorescence; series mostly up to 150 µM; activity change, negative = inhibition: at the top concentration
# From the text: Assay Provider (PI): Xiaodong Cheng Ph.D.
# The University of Texas Medical Branch, […], TX
# In multi-cellular eukaryotic organisms, the effects of cAMP are transduced by two ubiquitously-expressed intracellular cAMP receptors, the classic protein kinase A/cAMP-dependent protein kinase (PKA/cAPK) and the more recently discovered exchange protein directly activated by cAMP/cAMP-regulated guanine nucleotide exchange factor (EPAC/cAMP-GEF). Both PKA and EPAC are ubiquitously expressed in all tissues, and an increase in intracellular cAMP levels will lead to the activation of both PKA and EPAC. Therefore, careful dissections of the individual role and relative contribution of EPAC and PKA within the overall cAMP signaling in various model systems are critical for further elucidating the mechanism of cAMP signaling. To date no EPAC-specific antagonists and agonist, as well as isoform-specific agonists have been reported, and developing EPAC-specific pharmacological probes to determine the physiological functions that EPAC play in the overall cAMP-mediated signaling remains a major challenge within the research field. Furthermore, identified regulators of EPAC may lead to new mechanism-based therapeutic strategies specifically targeting the EPAC / cAMP-signaling components as EPAC has been implicated to play important roles in major human pathological conditions such as diabetes, heart disease, and cancer.
# This qHTS will be used to screen the Molecular Libraries Small Molecule Repository (MLSMR) as a concentration-titration series using the NCGC unique quantitative screening (qHTS) platform to find activators for EPAC1. In addition, this assay will also be used as a counterscreen for the EPAC2 qHTS. This fluorescent based assay is developed and validated for EPAC1 that measures exchange using EPAC effector Rap1 complex with BODIPY-GDP, a GDP analog with a tethered fluorophores. Activators are identified by monitoring the change in fluorescence signal as the exchanged free BODIPY-GDP has a reduced fluorescence compared to Rap1-bound BODIPY-GDP. Increase in signal (activation) is the desired outcome for the EPAC1 agonist while no activity in this assay is desired for the EPAC2 agonist counterscreen.
# [1] de Rooij, J., Zwartkruis, F. J., Verheijen, M. H., Cool, R. H., Nijman, S. M., Wittinghofer, A., and Bos, J.L. (1998) Nature 396, 474-477.
# Briefly, three uL of reagents (100 nM EPAC1, 250 nM RAP1B-BODIPY-GDP, 50 uM GDP) were dispensed into a 1536-well Greiner black solid-bottom medium binding assay plate. Controls and test compounds (23 nL) were transferred to the plate via a Kalypsys pin tool equipped with a 1536-pin array. The plates were centrifuged at 1,000 rpm for 15 seconds followed by 5 minute incubation at room temperature. The assay plates were read at 5 minute intervals for 30 minutes in the ViewLux plate reader using 480nm excitation and 540nm emission filters. The results were normalized to the […] positive control ATA and DMSO.
# Potency means the concentration at half of the fitted maximal effect.
Compound,"activity change, negative = inhibition",Potency
COC(=O)c1c(OCCN2CCCCC2)cc(=O)n2c1CCN(Cc1cccc3nccnc13)CC2,-0.569% (inactive),
O=C1CC[C@@H](CN(Cc2cccnc2)C2CCN(c3ccc(NC(=O)c4cnccn4)cc3)CC2)N1,-4.84% (inactive),
Cc1ccccc1C(=O)NC(C)c1nnc2n1CCN(Cc1ccc(F)cc1)CC2 (configuration not stated),11.9% (inactive),
O=S(=O)(c1ccccc1)N1CCC2(CCCN(c3ccccc3)C2)CC1,5.08% (inactive),
O=C(/C=C/c1ccc(O)c(O)c1)OC(Cc1ccc(O)c(O)c1)C(=O)O (configuration not stated),,inactive and 100 µM (active)
CCOC(=O)Cc1cccc(-c2cc(CCCCCCc3ccc(O[C@H]4O[C@H](COC(C)=O)[C@@H](OC(C)=O)[C@H](OC(C)=O)[C@@H]4OC(C)=O)c(-c4cccc(CC(=O)OCC)c4)c3)ccc2O[C@H]2O[C@H](COC(C)=O)[C@@H](OC(C)=O)[C@H](OC(C)=O)[C@@H]2OC(C)=O)c1,,inactive
CCC1C(=O)NCCN1Cc1ccc2c(c1)CN(Cc1cc(OC)ccc1OC)CCO2 (configuration not stated),27.6% (inactive),
Cc1ccc2c(/C=C/c3ccc(N(C)C)cc3)ccnc2c1C,0.259% (inactive),
COc1cc(=O)n2c(c1C(=O)N(C)Cc1nonc1C)CCN(Cc1ccc(F)cc1)CC2,-0.441% (inactive),
CS(=O)(=O)OCCCNCCCOS(C)(=O)=O,27.9% (inactive),
COc1cc(C)c(CN2C[C@H](Sc3ccccn3)C[C@H]2C(=O)N(C)C)cc1C,-9.09% (inactive),
Cc1ccccc1C1(CC(=O)N2CCN(C)CC2)CC(=O)N(Cc2ccncc2)C1=O (configuration not stated),20.6% (inactive),
CC1(COc2ccc(C[C@H]3SC(=O)NC3=O)cc2)CCCCC1,,89.1 µM (active)
Cc1ccc(C(=O)NCCc2nnc3n2CCN(Cc2cc(C)cc(C)c2)CC3)cc1,,inactive
CN(Cc1cnc2ccccn12)C1CCN(c2cccc(NC(=O)c3cccnc3)c2)CC1,,inactive
CCCCCCCCCCCCC(C(=O)O)C(C)C(=O)O (configuration not stated),,inactive
CCCCCCCCCCCCCCCC[n+]1ccc(C)c2ccccc21,,63.1 µM (active)
O=C(Nc1cccc(F)c1)N1CC[C@@]2(CCCN(C(=O)c3ccco3)C2)C1,21% (inactive),
Cc1c(C)c2c(c(C)c1O)CCC(C)(COc1ccc(CC3SC(=O)NC3=O)cc1)O2 (configuration not stated),,100 µM (active)
O=C(Nc1cccc(C(=O)Nc2ccc(S(=O)(=O)O)c3cc(S(=O)(=O)O)cc(S(=O)(=O)O)c23)c1)Nc1cccc(C(=O)Nc2ccc(S(=O)(=O)O)c3cc(S(=O)(=O)O)cc(S(=O)(=O)O)c23)c1,,25.1 µM (active)
CCCCc1oc2ccccc2c1C(=O)c1cc(I)c(OCCN(CC)CC)c(I)c1,,inactive

Compound,"activity change, negative = inhibition",Potency
OC1(c2cccnc2)CCN(Cc2ccc3c(c2)CN(Cc2cc4ccccc4s2)CCO3)CC1,-8.5% (inactive),
COc1ccccc1CNc1nc(-c2ccc(N(C)C)cc2)nc2ccccc12,12.9% (inactive),
Cc1cccc(/C=C/c2cccs2)n1,12.7% (inactive),
N#C/C(=C\c1ccc(O)c(O)c1)C(=O)NCCCCc1ccccc1,,100 µM (active)
O=C1c2c(O)cccc2[C@H]([C@@H]2O[C@H](CO)[C@@H](O)[C@H](O)[C@H]2O)c2cc(CO)cc(O)c21,,inactive
COc1c(O)cc2c(=O)oc3c(OC)c(O)cc4c(=O)oc1c2c34,-29.8% (inactive),
O=c1c(O)c(-c2ccccc2)oc2cc(O)cc(O)c12,6.31% (inactive),
CCC1CN(CCNC(=O)c2ccccc2-n2cccn2)Cc2cc(OC)ccc2O1 (configuration not stated),21.6% (inactive),
CC1CC[C@@]2(C(=O)O)CC[C@]3(C)C(=CCC4[C@@]5(C)CCC(O)C(C)(C)C5CC[C@@]43C)C2C1C (some centres not stated),4.6% (inactive),
CCC(=O)c1c(O)cc(O)cc1O,18.2% (inactive),
Cc1cccc(CN2CCc3nnc(C(C)NC(=O)C4CCOCC4)n3CC2)c1 (configuration not stated),12% (inactive),
CCOC(=O)[C@@H](C)N(C(=O)OC(C)(C)C)S(=O)(=O)N(Cc1ccccc1)[C@@H](C(=O)OC)C(C)C,-6.25% (inactive),
COc1ccc(-c2nc3cnc(Nc4cccc(OC)c4)nc3n(Cc3cccs3)c2=O)cc1,,100 µM (active)
COc1ccc(C(=O)N2CCC3(CC2)CN(c2ccccc2)C3)cc1,-2.38% (inactive),
CCCCCCCCCCCCC(O)C(=O)O (configuration not stated),-12.9% [at 15.3 µM] (inactive),
CCOc1cc(OCC)c(C(=O)CCC(=O)O)cc1OCC,19.1% (inactive),
CC1COC2=C1C(=O)C(=O)c1c2ccc2c1CCCC2(C)C (configuration not stated),-18.5% (inactive),
CC1O[C@@H](O[C@H]2C(Oc3cc(O)c4c(=O)cc(-c5ccc(O)cc5)oc4c3)OC(CO)C(O)C2O)C(O)C(O)C1O (some centres not stated),8.06% (inactive),
O=S(=O)(NCc1nc(N2CCCC2)c2cc(Cl)ccc2n1)c1ccccc1OC(F)(F)F,-4.38% (inactive),
C#CCN(Cc1nc(N2CCOCC2)c2ccc(Cl)cc2n1)Cc1ccco1,18.9% (inactive),
N#C/C(=C\c1ccc(O)c(O)c1)C(=O)OCCc1cccs1,,39.8 µM (active)
